System: TDF
Experiment: H1.0 immunofluorescence intensity relative to DMSO (% of DMSO); higher = stronger H1.0 induction, active = 120 or more
Conditions: concentration: 10 µM; 24 h
Outline: (§1)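 Six fields per well were imaged at ×10 after the cells were fixed in 3.7% formaldehyde and stained with a rabbit anti-H1.0 antibody, an AlexaFluor 647 secondary and DAPI. The HCC1569 and TDF cells had been plated at 800 per well in 384-well plates (RPMI, 10% FBS) and treated in triplicate with compounds at 10 µM for 24 h at 37 °C. The values are the median of replicates of H1.0 nuclear intensity or cell number, as percent of the plate control. Smoothing for positional effects was applied to HCC1569 data.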
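Also: TDF is a line of transformed human dermal fibroblasts of mesenchymal origin.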

Compound	H1.0 immunofluorescence intensity
CCC1=C(C)CN(C(=O)NCCc2ccc(S(=O)(=O)NC(=O)NC3CCC(C)CC3)cc2)C1=O (stereo unspecified) [Glimepiride]	93.1 (inactive)
Cl.O=c1n(CCCN2CCN(c3cccc(Cl)c3)CC2)nc2ccccn12 [Trazodone hydrochloride]	89.5 (inactive)
CC(=O)OC1CC2(C)C(CC(O)C3C4(C)CCC(O)C(C)C4CCC32C)C1=C(CCC=C(C)C)C(=O)[O-].[Na+] (stereo unspecified) [Fusidic acid sodium]	89.5 (inactive)
Cc1cc(C2CCCCC2)n(O)c(=O)c1.NCCO [Ciclopirox ethanolamine]	93.2 (inactive)
COc1ccc(-c2cc(C(O)C3CCCCN3)c3ccccc3n2)cc1.Cl.Cl (stereo unspecified)	169 (active)
Cc1scc2c1N(C(=O)CN1CCN(C)CC1)c1ccccc1NC2=O.Cl.Cl [Telenzepine.2HCl]	96.6 (inactive)
CN=C(NC#N)NCCSCc1nc[nH]c1C [Cimetidine]	102 (inactive)
O=Nc1ccc2oc(=O)ccc2c1 [6-Nitroso-1,2-benzopyrone]	92.2 (inactive)
Nc1ccc(S(=O)(=O)Nc2ccnn2-c2ccccc2)cc1 [Sulfaphenazole]	89.8 (inactive)

System: HCC1569
Experiment: H1.0 immunofluorescence intensity relative to DMSO (% of DMSO); higher = stronger H1.0 induction, active = 140 or more
Conditions: concentration: 10 µM; 24 h
Outline: as §1

Compound	H1.0 immunofluorescence intensity
c1cc(OCCN2CCCCC2)cc(-c2n[nH]c3ccc(-c4ncn[nH]4)cc23)c1	115 (inactive)
Cc1ccccc1C(=O)c1ccc(Nc2ccc(Br)cc2N)cc1Cl	117 (inactive)
Nc1cccc(-c2cc3c(Oc4cccc(O)c4)ncnc3[nH]2)c1 [GSK3b Inhibitor XII, TWS119]	214 (active)
CCCNC(=O)NS(=O)(=O)c1ccc(Cl)cc1 [Chlorpropamide]	91.2 (inactive)
CCCCCC=CCC=CCC=CCC=CCCCC(=O)OC(CO)COC(=O)CCCCCCCCCCCCCCCCC (stereo unspecified) [1-Stearoyl-2-arachidonoyl-glycerol]	98 (inactive)
CCCCCC=CCC1OC1C=CC(O)CC=CCCCC(=O)O (stereo unspecified) [Hepoxilin A3]	100 (inactive)
CS(=O)(=O)c1ccc(C(O)C(COC(=O)CN)NC(=O)C(Cl)Cl)cc1 (stereo unspecified) [Thiamphenicol glycinate]	106 (inactive)
O=C1Nc2ccc(Cl)cc2C1=Cc1cc(Cl)c(O)c(Cl)c1 [PKR Inhibitor, Negative Control]	128 (inactive)
CCN(CC)C(C)C(=O)N1c2ccccc2Sc2ccccc21.Cl (stereo not drawn) [10-(alpha-Diethylaminopropionyl)-phenothiazine hydrochloride]	85.9 (inactive)
NC(CS(=O)O)C(=O)O [L-Cysteinesulfinic Acid]	92.3 (inactive)
CCCn1c(=O)[nH]c(=O)c2[nH]cnc21 [3-n-Propylxanthine]	101 (inactive)
CN1CCC(=C2c3ccccc3CC(=O)c3sccc32)CC1.O=C(O)C=CC(=O)O [Ketotifen fumarate]	98.7 (inactive)
COC(=O)N=NC=C1C=[N+]([O-])c2ccccc2N1O [Carbadox]	92.8 (inactive)
CCC(=O)c1ccc2c(c1)N(CCCN(C)C)c1ccccc1S2.Cl [Propionylpromazine hydrochloride]	117 (inactive)
Nc1ccccc1NC(=O)CCCCCCC(=O)Nc1ccccc1 [N~1~-(2-aminophenyl)-N~8~-phenyloctanediamide]	145 (active)
CCCCCC=CCC=CC=CC=CC(O)C(O)CCCC(=O)O (stereo unspecified)	96.6 (inactive)
O=C(NO)c1cccc(C(=O)NCCc2ccccc2)c1 [N1-hydroxy-N3-phenethylisophthalamide]	101 (inactive)
CC1(C)SC2C(NC(=O)COc3ccccc3)C(=O)N2C1C(=O)[O-] (stereo unspecified) [Pencillin V]	112 (inactive)
COc1ccc2c(c1)CC[C@@H]1[C@@H]2CC[C@]2(C)[C@@H](NCCCCCCN3C(=O)C=CC3=O)CC[C@@H]12.O	107 (inactive)
CC(C)c1cccc(C(C)C)c1N1C(=O)c2ccc(O)cc2C1=O	162 (active)
NS(=O)(=O)Cc1noc2ccccc12 [Zonisamide]	90.5 (inactive)
CN(C)CCC(CSc1ccccc1)Nc1ccc(S(=O)(=O)NC(=O)c2ccc(N3CCN(Cc4ccccc4-c4ccc(Cl)cc4)CC3)cc2)cc1[N+](=O)[O-] (stereo unspecified)	129 (inactive)
